Data on 25 molecules can be found in PubChem BioAssay (EPA / NIEHS).

Several values for one entry are separate records, joined by “and”; a condition that tells them apart may be missing. Equal entries are not always repeated. Records with an inconclusive call do not appear. A structure can be active in one record and inactive in another. Activity calls are given as the source filed them. The calls were made as follows: active = hit-call score of the fitted dose curve at least 0.9, where 1 is the maximum; inconclusive = response in the unintended direction; inactive = score below 0.9.

Test [1] in a line: ATG_XTT_Cytotoxicity: Cytotoxicity Assessment in the Attagene TRANS-FACTORIAL HepG2 Assay (AID 2283584). In outline: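 XTT readout of cell number in transfected HepG2 cells, 24 h post-dosing; DMSO serves as negative control and baseline, with activity taken as loss of viability signal.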
Test [2] is described as follows: TOX21_p53_BLA_p2_viability: Viability Assessment in the Tox21 HCT-116 p53 Agonism Beta-lactamase Assay, Phase 2 (AID 2283591).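 Also: actives lower the ATP signal meaning cytotoxicity.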 In outline:
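HCT116 p53-bla cells, 4000/well, dosed after 5 h plating (217-fold dilution of DMSO stocks) and incubated 16 h at 37C. Viability taken as cellular ATP by CellTiter-Glo luminescence after 30 min RT; signal loss marks cytotoxicity.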

The target in test [3] is Cellular tumor antigen p53 (Homo sapiens) (UniProt P04637). Description: TOX21_p53_BLA_p2_ratio: Tox21 HCT-116 p53 Agonism Beta-lactamase Assay, Ratio, Phase 2 (AID 2283592). In outline: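 Readout: blue/green (460/530 nm) FRET emission ratio after 2 h CCF4-AM loading at room temperature, excitation 405 nm. HCT116 p53 bla cells, 16 h compound exposure at 37C, 5% CO2; agonist direction fitted against DMSO baseline.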
Sequence of Cellular tumor antigen p53 (Homo sapiens) (P04637 whole entry, looked up): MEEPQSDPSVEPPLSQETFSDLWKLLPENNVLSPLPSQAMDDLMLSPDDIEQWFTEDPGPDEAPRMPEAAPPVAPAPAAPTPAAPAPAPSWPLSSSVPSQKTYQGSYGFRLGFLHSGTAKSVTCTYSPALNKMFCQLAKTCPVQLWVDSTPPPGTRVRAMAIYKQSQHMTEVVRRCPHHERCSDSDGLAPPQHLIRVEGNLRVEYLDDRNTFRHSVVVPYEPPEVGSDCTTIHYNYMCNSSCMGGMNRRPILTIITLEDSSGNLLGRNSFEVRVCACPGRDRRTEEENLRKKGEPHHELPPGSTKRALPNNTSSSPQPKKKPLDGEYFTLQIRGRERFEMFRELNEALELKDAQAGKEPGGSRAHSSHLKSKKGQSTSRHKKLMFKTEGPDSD

A short description of test [4]: TOX21_p53_BLA_p3_viability: Viability Assessment in the Tox21 HCT-116 p53 Agonism Beta-lactamase Assay, Phase 3 (AID 2283593).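 Also: cells exposed to compound for 16 h before reading.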 The method in brief: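 HCT116 cells, 4000/well, dosed 5 h after plating by pin transfer (217-fold dilution from DMSO stock) and incubated 16 h at 37C, 5% CO2. Viability read as ATP luminescence with CellTiter-Glo after 30 min at room temperature.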

Test [5] concerns the target Cellular tumor antigen p53 (Homo sapiens) (UniProt P04637). The experiment in a line: TOX21_p53_BLA_p3_ratio: Tox21 HCT-116 p53 Agonism Beta-lactamase Assay, Ratio, Phase 3 (AID 2283596). In outline: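 Cells were seeded at 4000/well, rested 5 h at 37C, then dosed with DMSO compound solutions (217-fold dilution) for 16 h. CCF4-AM substrate was loaded for 2 h at room temperature, and the 460/530 nm emission ratio was fitted for gain of signal versus DMSO.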

A short description of test [6]: TOX21_p53_BLA_p4_viability: Viability Assessment in the Tox21 HCT-116 p53 Agonism Beta-lactamase Assay, Phase 4 (AID 2283597).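 Also: hits lower the luminescence signal meaning cytotoxicity.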 In outline: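 ATP content by CellTiter-Glo luminescence, 30 min RT, read after the beta-lactamase ratio step. Cells: HCT116, 4000/well, compound added after 5 h, exposure 16 h at 37C. Signal loss = reduced viability.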
Test [7] concerns the target Cellular tumor antigen p53 (Homo sapiens) (UniProt P04637). The experiment in a line: TOX21_p53_BLA_p5_ratio: Tox21 HCT-116 p53 Agonism Beta-lactamase Assay, Ratio, Phase 5 (AID 2283599). In outline:
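HCT-116 p53-bla cells (4000/well) plated 5 h, dosed with compound (217-fold DMSO dilution) for 16 h at 37 C; CCF4-AM substrate 2 h at room temperature. Activity is the 460/530 nm emission ratio (405 nm excitation), fitted in gain-of-signal direction versus DMSO.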

Test [8] in a line: TOX21_p53_BLA_p5_viability: Viability Assessment in the Tox21 HCT-116 p53 Agonism Beta-lactamase Assay, Phase 5 (AID 2283600). The method in brief: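 ATP luminescence (CellTiter-Glo, 30 min, RT) served as the viability read-out, with loss of signal indicating cytotoxicity. Compounds in DMSO were pinned at a 217-fold dilution onto 4000 cells/well and incubated 16 h, 37C.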
Test [9] concerns the target Cellular tumor antigen p53 (Homo sapiens) (UniProt P04637). The experiment in a line: TOX21_p53_BLA_p4_ratio: Tox21 HCT-116 p53 Agonism Beta-lactamase Assay, Ratio, Phase 4 (AID 2283601). In outline: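 HCT-116 p53 beta-lactamase reporter cells (4000/well) preincubated 5 h, then compound (217-fold dilution of DMSO stock) for 16 h at 37C. CCF4-AM substrate added 2 h at room temperature; 460/530 nm emission ratio fitted upward versus DMSO.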

One may read the AC50 as the concentration at which the activity in the assay is half-maximal. Take `CN(C)c1ccc2nc3ccc(=[N+](C)C)cc-3sc2c1`: the result in test [1], in [2], in test [4], in [5], in test [6] and in test [7] was inactive. For the same molecule, the result in test [8] was inactive. The AC50 in test [3] was 8.31 µM (active) and 23 µM (active) and 11.1 µM (active); in test [4], 23 µM (active); in test [5], 34.3 µM (active); in [6], 10.8 µM (active); in test [7] it was 45.7 µM (active) and 13 µM (active); in [9] it was 41.2 µM (active) and 14.4 µM (active) and 28.4 µM (active).
Regarding `CC(=O)OC1CCCCC1C(C)(C)C` (stereo not drawn), the molecule was called inactive in test [1], in test [2], in [3], in test [4], in test [5] and in test [6]. In addition, the outcome in test [7], in test [8] and in [9] was inactive.
As to `C=CCNCC=C`, the call in test [1], in test [2], in test [3], in [4], in [7] and in test [8] was inactive. Also, the outcome in test [9] was inactive.
`CCCCCCCCCCCC(=O)OCC`: the call in test [1], in test [2], in test [3], in [4], in [7] and in test [8] was inactive. Further, the outcome in test [9] was inactive.
As for `Oc1ccc(/C=C/c2cc(O)cc(O)c2)cc1`, the call in test [1], in test [2], in test [3], in test [4], in test [6] and in test [7] was inactive. Moreover, the molecule was classed as inactive in test [8] and in test [9].
For `CC(CC(C)C)=NO`, the outcome in [1], in test [2], in [3], in test [4], in [6] and in [7] was inactive.
On to `Oc1c(Cl)cc(Cl)c(Cl)c1Cl`, for which the molecule was classed as inactive in [1], in test [2], in test [4], in test [6] and in test [8]. The concentration at half-maximal activity (AC50) in test [3] is 34.4 µM (active) and 22.5 µM (active); in test [7], 27 µM (active) and 21.1 µM (active); in [9], 35.5 µM (active) and 18.8 µM (active).
For the molecule `COc1ccc(C(=O)c2ccccc2)c(O)c1`, the molecule was called inactive in [1], in test [2], in test [3], in test [4], in [5] and in test [7]. The molecule was classed as inactive in [8] and in test [9].
Regarding `CC/C=C\CCOC(=O)c1ccccc1O`, the call in test [1], in test [2], in [3], in test [4], in test [5] and in test [7] was inactive. For the same molecule, the molecule was classed as inactive in test [8] and in [9].
In the case of `CCCC/C=C/C=C\C=O`, the outcome in test [1], in test [2], in test [3], in test [5], in [6] and in test [7] was inactive. Besides, the result in [8] was inactive.
In the case of `C=C1C[C@H]2[C@@H]3C=C(C)C4=CC(=O)CC[C@]4(C)[C@H]3CC[C@]2(C)[C@@]1(OC(C)=O)C(C)=O`, the call in test [1], in [2], in [3], in test [4], in [6] and in test [7] was inactive. The outcome in [8] and in test [9] was inactive.
In the case of `CCN1CCCC1=O`, the molecule was classed as inactive in test [1], in test [2], in test [3], in test [4], in [5] and in test [7]. Further, the molecule was called inactive in [8] and in test [9].
For the molecule `COCC(=O)O`, the molecule was classed as inactive in test [1], in test [2], in test [3], in test [4], in test [6] and in [8]. Besides, in test [9], the result was inactive.
As for `CC1C(C)(C)C2=C(C(=O)CCC2)C1(C)C` (stereo not drawn), the call in [1], in [2], in test [3], in test [4], in [6] and in [7] was inactive. For the same molecule, in test [8], the molecule was called inactive.
`CCCCCCOc1ccc(N)cc1`: the outcome in test [1], in test [2], in [3], in test [4], in [6] and in test [7] was inactive. The result in [8] and in test [9] was inactive.
With `CC(C)c1cccc(C(C)C)c1N`, the molecule was classed as inactive in [1], in test [2], in [3], in test [4] and in [7].
Turning to `CC(=O)CC(=O)Nc1ccccc1C`, the molecule was classed as inactive in test [1], in test [2], in test [3], in test [4], in test [7] and in [8].
Turning to `O=C(O)c1ccc2c(c1)C(=O)OC2=O`, the outcome in [1], in [2], in [3], in test [4], in [5] and in [6] was inactive. Moreover, the call in test [8] and in [9] was inactive.
Consider `C/C=C/C=C/CCCCCCCO`, for which the outcome in test [1], in test [2], in test [3], in test [4], in [6] and in test [7] was inactive. Also, in test [8], the molecule was called inactive.
In the case of `CCCCCCO`, the molecule was called inactive in test [1], in [2], in test [3], in [4], in [5] and in [6]. Moreover, the molecule was classed as inactive in [8].
With `CCCCCCC=O`, the outcome in [1], in [2], in test [3], in test [4], in test [6] and in [7] was inactive. The molecule was called inactive in test [8] and in [9].
With `C=CCCCCCCCCO`, the result in test [1], in test [2], in [3], in [5], in test [6] and in [7] was inactive. Besides, the call in test [8] and in test [9] was inactive.
As for `CCCC(CC)c1ccccc1` (stereo not drawn), the call in test [1], in [2], in test [3], in test [4] and in [6] was inactive.
Turning to `CC(C)(C)C1CCC(=O)CC1`, the molecule was classed as inactive in test [1], in test [2], in [3], in test [4], in test [5] and in [7]. Also, the call in test [8] and in test [9] was inactive.
For the molecule `CCCCNS(=O)(=O)c1ccc(C)cc1`, the call in test [1], in test [2], in test [3], in test [5], in [6] and in [7] was inactive. In test [9], the outcome was inactive.
